This passage reports growth inhibition results from PubChem BioAssay (NCI).

The panel holds about 79,000 compounds, 15% with a hit somewhere; the sample as a whole holds those more often. Values without a mark were called inactive. Activity calls are given as the source filed them. Cut-off read from the data, not from the text of the source: active = growth inhibition above about 70%; inactive = the rest.

Assay [1] in a line: NCI Yeast Anticancer Drug Screen. Data for the rad50 strain (AID 155).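 Note: 0% = growth of vehicle-only cultures of the same strain.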 The settings on record: S. cerevisiae rad50 strain growth inhibition; at 50.0 µM; active compounds read high. The method, boiled down:
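Relative growth inhibition (compound vs vehicle) was measured in yeast with a defined repair-gene alteration.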

Assay [2] in a line: NCI Yeast Anticancer Drug Screen. Data for the mec2-1 strain (AID 157). The note with it: S. cerevisiae mec2-1 strain, at 50.0 µM, active compounds read high. The method, boiled down: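 Yeast mec2-1 mutant treated with compound. Readout: growth inhibition vs vehicle controls.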
The nature of assay [3]: NCI Yeast Anticancer Drug Screen. Data for the sgs1 mgt1 strain (AID 161).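 Note: 0% = growth of cultures given vehicle only.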 The settings on record: S. cerevisiae sgs1 mgt1 strain, at 50.0 µM, active compounds read high. The method, boiled down: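 Read-out: growth inhibition vs vehicle controls. Cells: mutant yeast strain deficient in DNA damage repair.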
A short description of assay [4]: NCI Yeast Anticancer Drug Screen. Data for the cln2 rad14 strain (AID 165).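 Note: 0% = growth equal to vehicle treated cultures.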 The note with it: S. cerevisiae cln2 rad14 strain, at 50.0 µM, active compounds read high. The method, boiled down: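 cln2 rad14 yeast strain; compound exposure; growth inhibition read vs vehicle controls.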
Assay [5] can be described thus: NCI Yeast Anticancer Drug Screen. Data for the bub3 strain (AID 167). The settings on record: S. cerevisiae bub3 mutant strain, at 50.0 µM, active compounds read high. The method, boiled down:
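Screening used yeast with an engineered genetic alteration affecting cell cycle control. Compound-exposed cultures were compared with vehicle cultures, and reduced growth was taken as inhibition.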

Assay [6] is described as follows: NCI Yeast Anticancer Drug Screen. Data for the mlh1 rad18 strain (AID 175). The settings on record: S. cerevisiae mlh1 rad18 strain growth inhibition; at 50.0 µM; active compounds read high. The method, boiled down:
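Yeast w/ defined DNA-repair lesions; compound exposure; growth vs vehicle controls → % inhibition.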

On to `O=c1[nH]nc(Cc2ccc(Cl)cc2)n1O`, for which the growth inhibition in assay [1] is 3.3%; in assay [2], 5.3%; in assay [3], 0.1%; in assay [4], -26.6%; in assay [5] it was -13.5%; in assay [6], 1.65%.
With `CC(=O)O/C(=C\C(=O)[C@H]1CC[C@H]2[C@@H]3CC[C@@H]4C[C@H](OC(C)=O)CC[C@]4(C)[C@H]3C(=O)C[C@]12C)C(F)(F)F`, the growth inhibition in assay [1] is -16.1%; in assay [2], 23.6%; in assay [3] it was 5.25%; in assay [4] it was 18.8%; in assay [5], 8.85%; in assay [6] it was -13.6%.
As for `C/C(=N\NC(N)=O)c1cc2cc([N+](=O)[O-])ccc2oc1=O`, the growth inhibition in assay [1] is -2.2%; in assay [2], 23.6%; in assay [3], 16.1%; in assay [4], -7.85%; in assay [5] it was -12.6%; in assay [6], 8.5%.
As for `CN1CCS(=O)(=O)C2CCCCC2C1=O` (stereo not given), the growth inhibition in assay [1] was 1.25%; in assay [2], -13.4%; in assay [3] it was 4.85%; in assay [4] it was 11.8%; in assay [5], 10.5%; in assay [6] it was 1.1%.
As for `Cc1c(Cl)ccc([N+](=O)[O-])c1Cl`, the growth inhibition in assay [1] was 10.7%; in assay [2], -6.85%; in assay [3], -3.35%; in assay [4], 18.3%; in assay [5], 14.8%; in assay [6] it was 29.4%.
`O=C(NC1COB(c2cccc([N+](=O)[O-])c2)OC1c1ccc([N+](=O)[O-])cc1)C(Cl)Cl` (stereo not given): the growth inhibition in assay [1] was 12.8%; in assay [2], 27.9%; in assay [3], 5.65%; in assay [4], -23.9%; in assay [5], 15.7%; in assay [6], 63.5%.
In the case of `CC1=CC(O)C(C(O)(C(F)(F)F)C(F)(F)F)C(C)(C)C1` (stereo not given), the growth inhibition is -26.8% in assay [1]; -41.2% in assay [2]; -9.95% in assay [3]; -4.6% in assay [4]; 0.15% in assay [5]; -1.25% in assay [6].
As to `COC(=O)c1ccc(CS(=O)(=O)c2ccccc2)cc1`, the growth inhibition in assay [1] is 2%; in assay [2], -6.3%; in assay [3], 4.6%; in assay [4], 7.1%; in assay [5] it was 14.7%; in assay [6] it was -11.5%.
As to `NC(=O)N/N=C1\CC2CCC1C2Cl` (stereo not given), the growth inhibition in assay [1] is -0.05%; in assay [2], -1.35%; in assay [3], -5%; in assay [4], -0.45%; in assay [5], -13.7%; in assay [6], -14.8%.
For the molecule `C=CC1=C(C)C2=NC1=CC1=NC(=CC3=C(C)C4=C(O)C(C(=O)OC)C(=C5NC(=C2)C(C)C5CCC(=O)OC)C4=N3)C(CC)=C1C` (stereo not given), the growth inhibition in assay [1] was 10.1%; in assay [2], 11.3%; in assay [3] it was -48.8%; in assay [4] it was 7.95%; in assay [5] it was 4.95%; in assay [6] it was -12.5%.
As for `O=c1c2c(oc3cc(OCC4CO4)ccc13)CCC2` (stereo not given), the growth inhibition is -0.4% in assay [1]; -7.7% in assay [2]; -28.2% in assay [3]; -24.9% in assay [4]; -9.05% in assay [5]; -21.4% in assay [6].
Regarding `C1Cc2nnnn2C1`, the growth inhibition in assay [1] was -7.4%; in assay [2] it was -20.1%; in assay [3], 0.9%; in assay [4], -2.85%; in assay [5] it was -7.95%; in assay [6], 12.6%.
`CC(=O)Nc1ccc(S(=O)(=O)Nc2c(-c3ccccc3)[nH]c(C)c2C(C)=O)cc1`: the growth inhibition was 1.65% in assay [1]; 7.85% in assay [2]; -10.3% in assay [3]; -0.65% in assay [4]; 1.65% in assay [5]; 13.8% in assay [6].
Take `O=C(O)c1cccc2c1C1CCC2c2cccc(C(=O)O)c21`: the growth inhibition in assay [1] was -29.2%; in assay [2], 0.95%; in assay [3] it was 15.6%; in assay [4], 3.05%; in assay [5], -2.6%; in assay [6], 9.7%.
`Cn1c(=O)cc2[nH]c3ccccc3n2c1=O`: the growth inhibition in assay [1] is 9.5%; in assay [2], 22.4%; in assay [3], -10%; in assay [4], -5.7%; in assay [5], 4.6%; in assay [6] it was -19.7%.
As to `O=C(O)C1C(C(=O)O)C1c1ncnc2nc[nH]c12` (stereo not given), the growth inhibition in assay [1] is -0.95%; in assay [2], -13.7%; in assay [3], -4.95%; in assay [4], -26.8%; in assay [5], -17.8%; in assay [6], 7.4%.
As to `CC(O)CCNc1nnc2c3ccccc3n(C)c2n1` (stereo not given), the growth inhibition in assay [1] was 5.95%; in assay [2], 0.65%; in assay [3] it was 0.1%; in assay [4], 44.2%; in assay [5] it was 5.3%; in assay [6], -16.2%.
For `NC(N)=NCCCc1ccccc1`, the growth inhibition is 7.05% in assay [1]; 7.25% in assay [2]; 0.8% in assay [3]; 1.85% in assay [4]; 4% in assay [5]; -3.55% in assay [6].
As for `O=C(Oc1c(Cl)cc(Cl)cc1C=Nc1ccc(Cl)cc1)c1ccccc1`, the growth inhibition in assay [1] is 67.1%; in assay [2], 71.4% (active); in assay [3], 88.7% (active); in assay [4], 42.4%; in assay [5], 58.2%; in assay [6] it was 83.9% (active).
On to `CC(=O)C1C(=O)C(=O)N(c2ccccc2N2C(=O)C(=O)C(C(C)=O)C2=O)C1=O` (stereo not given), for which the growth inhibition in assay [1] is 18.6%; in assay [2], -2.25%; in assay [3], 10.8%; in assay [4], 17.8%; in assay [5], -2.35%; in assay [6], 25.8%.
